# Shown is part of a subset that was picked to be rich in the strongest signals.
# B1: SBD (Rhizopus oryzae), P07683 (protein)
# chain: ASIPSSASVQLDSYNYDGSTFSGKIYVKNIAYSKKVTVVYADGSDNWNNNGNIIAASFSGPISGSNYEYWTFSASVKGIKEFYIKYEVSGKTYYDNNNSANYQVS
# Legend:
# Assay in all cases: glycan array binding signal (z-score within array); higher = stronger binding
# Conditions in all cases: glycan notation: IUPAC condensed, linker removed
# [1] = target: Fuc(a1-2)Gal(b1-3)GalNAc
# Method in brief: (§1)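 The binding signal is a Z-score computed within each array and averaged over linkers. Arrays of the same protein sequence at different concentrations or buffers were also averaged together. Data originate from 3228 arrays in the Consortium for Functional Glycomics database, kept only where the protein sequence was available.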
# [2] = target: Fuc(a1-2)Gal(b1-3)GalNAc(b1-3)Gal
# Method in brief: as §1
# [3] = target: Fuc(a1-2)Gal(b1-3)GlcNAc(b1-3)Gal(b1-4)Glc
# Method in brief: as §1
# [4] = target: Fuc(a1-2)Gal(b1-4)Glc
# Method in brief: as §1
# [5] = target: Fuc(a1-2)[GalNAc(a1-3)]Gal(b1-4)Glc
# Method in brief: as §1
# [6] = target: Fuc(a1-3)GlcNAc
# Method in brief: as §1
# [7] = target: Fuc(a1-3)[Gal3S(b1-4)]Glc6S
# Method in brief: as §1
# [8] = target: Gal(a1-3)Gal
# Method in brief: as §1
# [9] = target: Gal(a1-4)Gal(b1-4)GlcNAc(b1-2)Man(a1-3)[Gal(a1-4)Gal(b1-4)GlcNAc(b1-2)Man(a1-6)]Man(b1-4)GlcNAc(b1-4)GlcNAc
# Method in brief: as §1
# [10] = target: Gal(a1-4)Gal(b1-4)GlcNAc(b1-3)Gal(b1-4)Glc
# Method in brief: as §1
# [11] = target: Gal(b1-3)GlcNAc
# Method in brief: as §1
# [12] = target: Gal(b1-3)GlcNAc(b1-3)Gal(b1-4)Glc
# Method in brief: as §1
# [13] = target: Gal(b1-3)[Fuc(a1-4)]GlcNAc
# Method in brief: as §1
# [14] = target: Gal(b1-3)[Fuc(a1-4)]GlcNAc(b1-3)Gal(b1-4)[Fuc(a1-3)]GlcNAc
# Method in brief: as §1
# [15] = target: Gal(b1-3)[Neu5Ac(b2-6)]GalNAc
# Method in brief: as §1
# [16] = target: Gal(b1-4)GlcNAc(b1-2)Man(a1-6)[GlcNAc(b1-2)Man(a1-3)]Man(b1-4)GlcNAc(b1-4)GlcNAc
# Method in brief: as §1
# [17] = target: Gal(b1-4)GlcNAc(b1-6)Gal(b1-4)GlcNAc
# Method in brief: as §1
# [18] = target: Gal(b1-4)GlcNAc(b1-6)GalNAc
# Method in brief: as §1
# [19] = target: Gal3S(b1-4)Glc
# Method in brief: as §1
# [20] = target: Gal3S6S(b1-4)GlcNAc6S
# Method in brief: as §1
# [21] = target: Gal6S(b1-4)Glc
# Method in brief: as §1
# [22] = target: GalNAc(b1-3)Gal(a1-4)Gal(b1-4)GlcNAc
# Method in brief: as §1
# [23] = target: Glc(a1-6)Glc(a1-6)Glc
# Method in brief: as §1
# [24] = target: Glc(b1-4)Glc
# Method in brief: as §1
# [25] = target: GlcNAc(b1-3)[GlcNAc(b1-4)][GlcNAc(b1-6)]GlcNAc
# Method in brief: as §1
# [26] = target: Kdn(a2-3)Gal(b1-3)GalNAc
# Method in brief: as §1
# [27] = target: Man(a1-2)Man(a1-2)Man(a1-3)Man
# Method in brief: as §1
# [28] = target: Man(a1-3)[Man(a1-6)]Man(a1-6)[Man(a1-3)]Man(b1-4)GlcNAc(b1-4)GlcNAc
# Method in brief: as §1
# [29] = target: Neu5Ac(a2-3)Gal(b1-3)GlcNAc(b1-3)GalNAc
# Method in brief: as §1
# [30] = target: Neu5Ac(a2-3)Gal(b1-4)GlcNAc(b1-3)Gal(b1-4)GlcNAc(b1-3)Gal(b1-4)GlcNAc
# Method in brief: as §1
binder,measurement,setting,value
B1,glycan array binding signal (z-score),[1],0.019
same,glycan array binding signal (z-score),[2],2.93
same,glycan array binding signal (z-score),[3],2.1
same,glycan array binding signal (z-score),[4],-0.623
same,glycan array binding signal (z-score),[5],-0.2
same,glycan array binding signal (z-score),[6],0.165
same,glycan array binding signal (z-score),[7],0.589
same,glycan array binding signal (z-score),[8],-0.697
same,glycan array binding signal (z-score),[9],2.59
same,glycan array binding signal (z-score),[10],0.2
same,glycan array binding signal (z-score),[11],0.042
same,glycan array binding signal (z-score),[12],2.02
same,glycan array binding signal (z-score),[13],-0.029
same,glycan array binding signal (z-score),[14],0.121
same,glycan array binding signal (z-score),[15],-0.657
same,glycan array binding signal (z-score),[16],-0.081
same,glycan array binding signal (z-score),[17],0.47
same,glycan array binding signal (z-score),[18],-0.13
same,glycan array binding signal (z-score),[19],0.207
same,glycan array binding signal (z-score),[20],0.19
same,glycan array binding signal (z-score),[21],-0.476
same,glycan array binding signal (z-score),[22],-0.155
same,glycan array binding signal (z-score),[23],-0.213
same,glycan array binding signal (z-score),[24],-0.436
same,glycan array binding signal (z-score),[25],-0.005
same,glycan array binding signal (z-score),[26],0.62
same,glycan array binding signal (z-score),[27],5.61
same,glycan array binding signal (z-score),[28],-0.313
same,glycan array binding signal (z-score),[29],2
same,glycan array binding signal (z-score),[30],-0.668

# Source: the supplement of paper PMC8728848
